# Measurements: the supplement of paper PMC4466140
# B1: unnamed (peptide)
# chain: PSPSSSPPPIPKTAN
# B2: unnamed (peptide)
# chain: FVLRYYILIPHEQWD
# B3: unnamed (peptide)
# chain: YLTRPLPSTPNEDSR
# What was measured:
# Assay in all cases: SPOT peptide array binding signal intensity (averaged, normalized) (arbitrary units (background-subtracted, floor 0; scale differs between SH3 domains)); higher = stronger binding of the SH3 domain to the peptide
# AgAbp1 = molecular target: AgAbp1
# How it was run: (§1)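 GST-fused SH3 domains, from four yeast species, were produced in E. coli BL21(DE3) and captured on glutathione Sepharose. Membranes of cellulose carrying synthetic 15-mer peptides, in which cysteines had been replaced by serines, were exposed to each domain at 10 μg/ml overnight at 4°C in TBS-based blocking buffer. After anti-GST antibody, an HRP anti-mouse secondary and luminol, spots were imaged and quantified using Genespotter. Binding signal is normalized and background-subtracted spot intensity, averaged over replicates, in arbitrary units that differ between domains.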
# AgBbc1 = molecular target: AgBbc1
# How it was run: as §1
# AgBem1-D1 = molecular target: AgBem1-D1
# How it was run: as §1
# AgBzz1-D1 = molecular target: AgBzz1-D1
# How it was run: as §1
# AgBzz1-D2 = molecular target: AgBzz1-D2
# How it was run: as §1
# AgCyk3 = molecular target: AgCyk3
# How it was run: as §1
# AgFus1 = molecular target: AgFus1
# How it was run: as §1
# AgHof1 = molecular target: AgHof1
# How it was run: as §1
# AgHse1 = molecular target: AgHse1
# How it was run: as §1
# AgLsb1 = molecular target: AgLsb1
# How it was run: as §1
# AgLsb4 = molecular target: AgLsb4
# How it was run: as §1
# AgMyo5 = molecular target: AgMyo5
# How it was run: as §1
# AgNbp2 = molecular target: AgNbp2
# How it was run: as §1
# AgRvs167 = molecular target: AgRvs167
# How it was run: as §1
# AgSho1 = molecular target: AgSho1
# How it was run: as §1
# AgSla1-D1-D2 = molecular target: AgSla1-D1-D2
# How it was run: as §1
# AgSla1-D3 = molecular target: AgSla1-D3
# How it was run: as §1
# CaAbp1-D1 = molecular target: CaAbp1-D1
# How it was run: as §1
# CaAbp1-D2 = molecular target: CaAbp1-D2
# How it was run: as §1
# CaBbc1 = molecular target: CaBbc1
# How it was run: as §1
# CaBem1-D1 = molecular target: CaBem1-D1
# How it was run: as §1
# CaBzz1-D1 = molecular target: CaBzz1-D1
# How it was run: as §1
# CaBzz1-D2 = molecular target: CaBzz1-D2
# How it was run: as §1
# CaCyk3 = molecular target: CaCyk3
# How it was run: as §1
# CaFus1 = molecular target: CaFus1
# How it was run: as §1
# CaHof1 = molecular target: CaHof1
# How it was run: as §1
# CaHse1 = molecular target: CaHse1
# How it was run: as §1
# CaLsb1 = molecular target: CaLsb1
# How it was run: as §1
# CaLsb4 = molecular target: CaLsb4
# How it was run: as §1
# CaMyo5 = molecular target: CaMyo5
# How it was run: as §1
# CaNbp2 = molecular target: CaNbp2
# How it was run: as §1
# CaRvs167 = molecular target: CaRvs167
# How it was run: as §1
# CaRvs167-3 = molecular target: CaRvs167-3
# How it was run: as §1
# CaSho1 = molecular target: CaSho1
# How it was run: as §1
# CaSla1-D1-D2 = molecular target: CaSla1-D1-D2
# How it was run: as §1
# CaSla1-D3 = molecular target: CaSla1-D3
# How it was run: as §1
# ScAbp1 = molecular target: ScAbp1
# How it was run: as §1
# ScBbc1 = molecular target: ScBbc1
# How it was run: as §1
# ScBem1-D1 = molecular target: ScBem1-D1
# How it was run: as §1
# ScBzz1-D1 = molecular target: ScBzz1-D1
# How it was run: as §1
# ScBzz1-D2 = molecular target: ScBzz1-D2
# How it was run: as §1
# ScCyk3 = molecular target: ScCyk3
# How it was run: as §1
# ScFus1 = molecular target: ScFus1
# How it was run: as §1
# ScHof1 = molecular target: ScHof1
# How it was run: as §1
# ScHse1 = molecular target: ScHse1
# How it was run: as §1
# ScLsb1 = molecular target: ScLsb1
# How it was run: as §1
# ScLsb2 = molecular target: ScLsb2
# How it was run: as §1
# ScLsb3 = molecular target: ScLsb3
# How it was run: as §1
# ScLsb4 = molecular target: ScLsb4
# How it was run: as §1
# ScMyo3 = molecular target: ScMyo3
# How it was run: as §1
# ScMyo5 = molecular target: ScMyo5
# How it was run: as §1
# ScNbp2 = molecular target: ScNbp2
# How it was run: as §1
# ScPex13 = molecular target: ScPex13
# How it was run: as §1
# ScRvs167 = molecular target: ScRvs167
# How it was run: as §1
# ScSho1 = molecular target: ScSho1
# How it was run: as §1
# ScSla1-D1-D2 = molecular target: ScSla1-D1-D2
# How it was run: as §1
# ScSla1-D3 = molecular target: ScSla1-D3
# How it was run: as §1
# SpAbp1-D1 = molecular target: SpAbp1-D1
# How it was run: as §1
# SpBbc1 = molecular target: SpBbc1
# How it was run: as §1
# SpBzz1-D1 = molecular target: SpBzz1-D1
# How it was run: as §1
# SpBzz1-D2 = molecular target: SpBzz1-D2
# How it was run: as §1
# SpCyk3 = molecular target: SpCyk3
# How it was run: as §1
# SpHof1 = molecular target: SpHof1
# How it was run: as §1
# SpHof1-2 = molecular target: SpHof1-2
# How it was run: as §1
# SpHof1-3 = molecular target: SpHof1-3
# How it was run: as §1
# SpHse1 = molecular target: SpHse1
# How it was run: as §1
# SpLsb1 = molecular target: SpLsb1
# How it was run: as §1
# SpLsb4 = molecular target: SpLsb4
# How it was run: as §1
# SpMyo1 = molecular target: SpMyo1
# How it was run: as §1
# SpNbp2 = molecular target: SpNbp2
# How it was run: as §1
# SpPex13 = molecular target: SpPex13
# How it was run: as §1
# SpRvs167 = molecular target: SpRvs167
# How it was run: as §1
# SpSla1-D1-D2 = molecular target: SpSla1-D1-D2
# How it was run: as §1
# SpSla1-D3 = molecular target: SpSla1-D3
# How it was run: as §1
binder,measurement,setting,value
B1,SPOT peptide array binding signal intensity,AgAbp1,6.5
same,SPOT peptide array binding signal intensity,AgBbc1,2.5
same,SPOT peptide array binding signal intensity,AgBem1-D1,5
same,SPOT peptide array binding signal intensity,AgBzz1-D1,2
same,SPOT peptide array binding signal intensity,AgBzz1-D2,22.5
same,SPOT peptide array binding signal intensity,AgCyk3,1
same,SPOT peptide array binding signal intensity,AgFus1,0.5
same,SPOT peptide array binding signal intensity,AgHof1,≤ 0
same,SPOT peptide array binding signal intensity,AgHse1,27
same,SPOT peptide array binding signal intensity,AgLsb1,1
same,SPOT peptide array binding signal intensity,AgLsb4,≤ 0
same,SPOT peptide array binding signal intensity,AgMyo5,1760
same,SPOT peptide array binding signal intensity,AgNbp2,≤ 0
same,SPOT peptide array binding signal intensity,AgRvs167,2.33
same,SPOT peptide array binding signal intensity,AgSho1,2.5
same,SPOT peptide array binding signal intensity,AgSla1-D1-D2,2.5
same,SPOT peptide array binding signal intensity,AgSla1-D3,≤ 0
same,SPOT peptide array binding signal intensity,CaAbp1-D1,≤ 0
same,SPOT peptide array binding signal intensity,CaAbp1-D2,9
same,SPOT peptide array binding signal intensity,CaBbc1,1
same,SPOT peptide array binding signal intensity,CaBem1-D1,≤ 0
same,SPOT peptide array binding signal intensity,CaBzz1-D1,112
same,SPOT peptide array binding signal intensity,CaBzz1-D2,15
same,SPOT peptide array binding signal intensity,CaCyk3,1
same,SPOT peptide array binding signal intensity,CaFus1,31.5
same,SPOT peptide array binding signal intensity,CaHof1,≤ 0
same,SPOT peptide array binding signal intensity,CaHse1,≤ 0
same,SPOT peptide array binding signal intensity,CaLsb1,≤ 0
same,SPOT peptide array binding signal intensity,CaLsb4,4.5
same,SPOT peptide array binding signal intensity,CaMyo5,386
same,SPOT peptide array binding signal intensity,CaNbp2,15.5
same,SPOT peptide array binding signal intensity,CaRvs167,≤ 0
same,SPOT peptide array binding signal intensity,CaRvs167-3,3
same,SPOT peptide array binding signal intensity,CaSho1,5
same,SPOT peptide array binding signal intensity,CaSla1-D1-D2,8.5
same,SPOT peptide array binding signal intensity,CaSla1-D3,≤ 0
same,SPOT peptide array binding signal intensity,ScAbp1,9
same,SPOT peptide array binding signal intensity,ScBbc1,≤ 0
same,SPOT peptide array binding signal intensity,ScBem1-D1,≤ 0
same,SPOT peptide array binding signal intensity,ScBzz1-D1,4
same,SPOT peptide array binding signal intensity,ScBzz1-D2,20
same,SPOT peptide array binding signal intensity,ScCyk3,≤ 0
same,SPOT peptide array binding signal intensity,ScFus1,≤ 0
same,SPOT peptide array binding signal intensity,ScHof1,≤ 0
same,SPOT peptide array binding signal intensity,ScHse1,50
same,SPOT peptide array binding signal intensity,ScLsb1,1
same,SPOT peptide array binding signal intensity,ScLsb2,≤ 0
same,SPOT peptide array binding signal intensity,ScLsb3,24.5
same,SPOT peptide array binding signal intensity,ScLsb4,≤ 0
same,SPOT peptide array binding signal intensity,ScMyo3,2350
same,SPOT peptide array binding signal intensity,ScMyo5,1200
same,SPOT peptide array binding signal intensity,ScNbp2,6.5
same,SPOT peptide array binding signal intensity,ScPex13,≤ 0
same,SPOT peptide array binding signal intensity,ScRvs167,2
same,SPOT peptide array binding signal intensity,ScSho1,≤ 0
same,SPOT peptide array binding signal intensity,ScSla1-D1-D2,≤ 0
same,SPOT peptide array binding signal intensity,ScSla1-D3,22.8
same,SPOT peptide array binding signal intensity,SpAbp1-D1,8
same,SPOT peptide array binding signal intensity,SpBbc1,5
same,SPOT peptide array binding signal intensity,SpBzz1-D1,182
same,SPOT peptide array binding signal intensity,SpBzz1-D2,0.5
same,SPOT peptide array binding signal intensity,SpCyk3,1
same,SPOT peptide array binding signal intensity,SpHof1,≤ 0
same,SPOT peptide array binding signal intensity,SpHof1-2,≤ 0
same,SPOT peptide array binding signal intensity,SpHof1-3,0.5
same,SPOT peptide array binding signal intensity,SpHse1,2.5
same,SPOT peptide array binding signal intensity,SpLsb1,1.5
same,SPOT peptide array binding signal intensity,SpLsb4,≤ 0
same,SPOT peptide array binding signal intensity,SpMyo1,1570
same,SPOT peptide array binding signal intensity,SpNbp2,3
same,SPOT peptide array binding signal intensity,SpPex13,≤ 0
same,SPOT peptide array binding signal intensity,SpRvs167,1.17
same,SPOT peptide array binding signal intensity,SpSla1-D1-D2,2
same,SPOT peptide array binding signal intensity,SpSla1-D3,3
B2,SPOT peptide array binding signal intensity,AgAbp1,6
same,SPOT peptide array binding signal intensity,AgBbc1,≤ 0
same,SPOT peptide array binding signal intensity,AgBem1-D1,190
same,SPOT peptide array binding signal intensity,AgBzz1-D1,≤ 0
same,SPOT peptide array binding signal intensity,AgBzz1-D2,5.5
same,SPOT peptide array binding signal intensity,AgCyk3,13.5
same,SPOT peptide array binding signal intensity,AgFus1,1800
same,SPOT peptide array binding signal intensity,AgHof1,5
same,SPOT peptide array binding signal intensity,AgHse1,1200
same,SPOT peptide array binding signal intensity,AgLsb1,3
same,SPOT peptide array binding signal intensity,AgLsb4,334
same,SPOT peptide array binding signal intensity,AgMyo5,1
same,SPOT peptide array binding signal intensity,AgNbp2,82.5
same,SPOT peptide array binding signal intensity,AgRvs167,2.5
same,SPOT peptide array binding signal intensity,AgSho1,218
same,SPOT peptide array binding signal intensity,AgSla1-D1-D2,14.5
same,SPOT peptide array binding signal intensity,AgSla1-D3,2.75
same,SPOT peptide array binding signal intensity,CaAbp1-D1,30.5
same,SPOT peptide array binding signal intensity,CaAbp1-D2,78.5
same,SPOT peptide array binding signal intensity,CaBbc1,0.25
same,SPOT peptide array binding signal intensity,CaBem1-D1,≤ 0
same,SPOT peptide array binding signal intensity,CaBzz1-D1,63
same,SPOT peptide array binding signal intensity,CaBzz1-D2,36.8
same,SPOT peptide array binding signal intensity,CaCyk3,5
same,SPOT peptide array binding signal intensity,CaFus1,3930
same,SPOT peptide array binding signal intensity,CaHof1,0.75
same,SPOT peptide array binding signal intensity,CaHse1,174
same,SPOT peptide array binding signal intensity,CaLsb1,6.5
same,SPOT peptide array binding signal intensity,CaLsb4,31.5
same,SPOT peptide array binding signal intensity,CaMyo5,31.5
B3,SPOT peptide array binding signal intensity,SpBzz1-D2,≤ 0
same,SPOT peptide array binding signal intensity,SpCyk3,150
same,SPOT peptide array binding signal intensity,SpHof1,2260
same,SPOT peptide array binding signal intensity,SpHof1-2,1610
same,SPOT peptide array binding signal intensity,SpHof1-3,776
same,SPOT peptide array binding signal intensity,SpHse1,1.75
same,SPOT peptide array binding signal intensity,SpLsb1,1
same,SPOT peptide array binding signal intensity,SpLsb4,2190
same,SPOT peptide array binding signal intensity,SpMyo1,60.2
same,SPOT peptide array binding signal intensity,SpNbp2,≤ 0
same,SPOT peptide array binding signal intensity,SpPex13,1.5
same,SPOT peptide array binding signal intensity,SpRvs167,777
same,SPOT peptide array binding signal intensity,SpSla1-D1-D2,9
same,SPOT peptide array binding signal intensity,SpSla1-D3,≤ 0
